Screening data: PubChem, National Center for Advancing Translational Sciences (NCATS)
This is a sample that favours compounds with a hit; in the whole collection about 7.3% have one here.
NPC1 prom act: activates the NPC1 promoter; Potency, µM (series often up to 9.22 µM), for inactives: at the highest dose activation, actives largely listed as activators; Huh7 NPC1 promoter luciferase reporter, 24 h; 320,000 compounds, 2.4% hits; further: % of control where 0% means no effect; nearly all actives have a fitted effect of over 60% in size
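Quantitative HTS used a cell-based reporter: Huh7 cells stably bearing the NPC1 promoter upstream of luciferase were treated with compounds for 24 h, and promoter activation was read as luminescence.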
FLuc counter: firefly luciferase modulation, counter-screen for miR-21 project; purified FLuc, Km substrates, luminescence inhibition; Potency, µM (series often up to 57.5 µM), without a hit: at the highest dose activity change, negative = inhibition, hits mostly inhibitors; 360,000 compounds, 6.9% hits;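 further: plate controls were vehicle for no effect and reference inhibitor for full effect; nearly all actives have a fitted effect of over 55% in size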
Target sequence (P08659 whole entry, looked up): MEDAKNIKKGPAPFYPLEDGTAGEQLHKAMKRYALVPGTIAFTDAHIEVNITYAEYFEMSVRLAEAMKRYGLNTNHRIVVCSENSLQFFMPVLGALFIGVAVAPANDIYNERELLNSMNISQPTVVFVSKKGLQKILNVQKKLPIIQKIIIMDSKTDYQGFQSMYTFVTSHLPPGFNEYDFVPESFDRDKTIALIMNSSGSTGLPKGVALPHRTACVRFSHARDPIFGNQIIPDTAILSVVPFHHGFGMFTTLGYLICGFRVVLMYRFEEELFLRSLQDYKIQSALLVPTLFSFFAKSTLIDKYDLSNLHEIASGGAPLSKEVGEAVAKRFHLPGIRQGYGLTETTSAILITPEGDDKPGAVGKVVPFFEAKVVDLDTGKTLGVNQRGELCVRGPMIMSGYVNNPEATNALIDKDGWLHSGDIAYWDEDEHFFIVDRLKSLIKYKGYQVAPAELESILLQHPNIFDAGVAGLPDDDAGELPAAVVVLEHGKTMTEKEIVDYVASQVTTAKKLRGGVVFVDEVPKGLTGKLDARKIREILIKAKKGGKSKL
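Purified P. pyralis luciferase (10nM final) with 10uM D-luciferin and 10uM ATP (Km levels) in 50mM Tris acetate pH 7.5, 10mM Mg acetate, 0.01% Tween-20, 0.05% BSA; qHTS 6-point titration, ~60 µM downward; luminescence read.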
KinaseGlo FLuc: counter-screen: inhibitors of Kinase-Glo firefly luciferase; Potency, µM (top dose mostly 38.3 µM), for inactives: top-dose activity change, negative = inhibition, actives largely listed as inhibitors; 200,000 compounds, 0.28% hits; Q27757; Kinase-Glo luciferase, ATP luminescence, 8 min; AID 1379; further: on the % scale 0 is the no-effect control and ±100 the full control effect; nearly all actives have a fitted effect of over 60% in size
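Compounds were added to a substrate mix at pH 7.2 (50 mM imidazole, 10 uM ATP, within the enzyme's linear range), followed by Kinase-Glo detection reagent; luminescence was measured after 8 minutes at ambient temperature.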
Rab9 promoter act: Rab9 promoter activation; Huh7 Rab9 promoter-luciferase reporter, luminescence, 24 h; Potency, µM (highest dose often 9.22 µM), for the others: at the top dose activation, negative = inhibition, hits mostly activators; 320,000 compounds, 2.8% hits; AID 485297; further: % of control where 0% means no effect; nearly all actives have a fitted effect of over 60% in size
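Steps: seed 1500 Huh7 Rab9-luc cells per well, rest 2 h at 37 °C; add compound in DMSO; incubate 24 h; add luciferase reagent, 10 min ambient; read luminescence.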
SMN2 splice up: increases expression of the SMN2 splice variant; Potency, µM (doses to about 46.1 µM), inactives show top-dose activity change, positive = activation, actives largely listed as activators; HEK293 SMN2-luciferase splicing reporter, luminescence, 30-36 h; 210,000 compounds, 2.8% hits; AID 1458; further: % of control where 0% means no effect; nearly all actives have a fitted effect of over 55% in size
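qHTS luciferase splicing reporter: luminescence rises when SMN2 exon 7 is included in transfected HEK293 cells. Compound exposure lasted 30-36 h at 37C, with 4.5 mM final sodium butyrate as control, followed by a ONE-Glo read.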
ELG1 genotoxic: genotoxicity induction in ELG1-luciferase HEK293T cells | AID 504466 | HEK293T ELG1-luciferase reporter, luminescence, 16 h | Potency, µM (titrated, usually from 46 µM), for inactives: at the top dose activity change, positive = activation, most hits filed as activators | 330,000 compounds, 1.3% hits; further: % of control where 0% means no effect; nearly all actives have a fitted effect of over 60% in size
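Screening used a luciferase reporter fused to human ELG1 in HEK293T cells. Luminescence was read on a CCD plate imager after 16 hr exposure and 30 min ONE-Glo incubation.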
Active calls of the source: *; [ ] = another dose, or the depositor's remark. The call rests on the fitted dose curve; in most records, active means well fitted curve in the direction sought with a large enough effect; inconclusive means small, poorly fitted or top-dose-only effect, or another doubt; inactive means no such curve, though single readings can be large; an effect the other way counts as inactive or inconclusive. Potency means the concentration at half of the fitted maximal effect.

Results for COc1ccc(S(=O)(=O)N(CC(=O)NC2CC2)Cc2ccccc2)cc1 ?
NPC1 prom act: -6.6%; FLuc counter: -1.9%; Rab9 promoter act: 0.8%; ELG1 genotoxic: -0.1%

What do the screens show for `COc1ccc(-c2cc(-c3ccc(OC)cc3)c(C#N)c(SC)n2)cc1`?
NPC1 prom act: -1.6%; FLuc counter: 1.5%; KinaseGlo FLuc: -1.0%; Rab9 promoter act: 0.6%; SMN2 splice up: 14.5%; ELG1 genotoxic: 9.3%

What do the screens show for `COc1ccc(Nc2nc(-c3sc(NC(C)=O)nc3C)cs2)cc1`?
NPC1 prom act: -6.5%; FLuc counter: inconclusive; KinaseGlo FLuc: -0.7%; Rab9 promoter act: -0.1%; SMN2 splice up: -8.3%; ELG1 genotoxic: -5.8%

What do the screens show for `CSCCC1Nc2ccc(S(=O)(=O)N3CCOCC3)cc2NC1=O` (stereo not drawn)?
NPC1 prom act: -6.2%; FLuc counter: -0.8%; KinaseGlo FLuc: 1.5%; Rab9 promoter act: -0.3%; SMN2 splice up: -6.3%; ELG1 genotoxic: -4.7%

How did O=C(CSc1ccccc1)Nc1cc(S(=O)(=O)N2CCOCC2)ccc1N1CCOCC1 do in these assays?
NPC1 prom act: -6.1%; FLuc counter: -1.8%; KinaseGlo FLuc: 0.1%; Rab9 promoter act: 21.7%; SMN2 splice up: -1.9%; ELG1 genotoxic: -1.6%

Results for O=C(COC(=O)c1cccnc1)c1ccc(Cl)cc1 ?
NPC1 prom act: -5.0%; FLuc counter: 10.7µM*; KinaseGlo FLuc: -9.5%; Rab9 promoter act: -2.0%; SMN2 splice up: -20.2%; ELG1 genotoxic: -4.6%

How did Cn1c(SCc2ccccc2)nnc1-c1ccc2c(c1)OCO2 do in these assays?
NPC1 prom act: inconclusive; FLuc counter: inconclusive; KinaseGlo FLuc: -1.3%; Rab9 promoter act: inconclusive; SMN2 splice up: 22.4µM*; ELG1 genotoxic: 18.4µM*

What do the screens show for `CCc1ccc(NC(=O)c2cc3sc(Cl)cc3n2C)cc1`?
FLuc counter: 5.36µM*; SMN2 splice up: 12.6µM*

How did CC(C)(C)c1ccc(-c2noc(CCC(N)=O)n2)cc1 do in these assays?
NPC1 prom act: -26.3%; FLuc counter: 6.01µM*; KinaseGlo FLuc: 0.2%; Rab9 promoter act: -31.9%; SMN2 splice up: -43.1%; ELG1 genotoxic: -10.6%

How did Cc1cc(/C=C(\C#N)C(=O)NCc2cccs2)c(C)n1-c1ccccc1F do in these assays?
NPC1 prom act: 3.55µM*; FLuc counter: 2.13µM*; KinaseGlo FLuc: -1.1%; Rab9 promoter act: 3.55µM*; SMN2 splice up: -29.3%; ELG1 genotoxic: inconclusive

What do the screens show for `Oc1ccccc1C1=NCCNC(C(F)(F)C(F)F)=C1`?
NPC1 prom act: -0.7%; FLuc counter: 3.6%[2.3 µM]; KinaseGlo FLuc: 1.9%; Rab9 promoter act: 0.6%; SMN2 splice up: 10.1%; ELG1 genotoxic: -7.1%

How did Cc1cc(C)cc(OCC(=O)Nc2cccc(C(=O)O)c2)c1 do in these assays?
NPC1 prom act: inconclusive; FLuc counter: 15.1µM*; KinaseGlo FLuc: -5.1%; Rab9 promoter act: inconclusive; SMN2 splice up: inconclusive; ELG1 genotoxic: 26.9%

How did COc1ccc(-c2nc(N3CCCC3)[nH]c(=O)c2C#N)cc1 do in these assays?
NPC1 prom act: -1.5%; FLuc counter: 1.2%; KinaseGlo FLuc: -2.5%; Rab9 promoter act: 17.9%; SMN2 splice up: -2.2%; ELG1 genotoxic: 7.0%

How did Cc1cccc(OCCCC(=O)NCC(=O)Nc2cccc(C)c2C)c1 do in these assays?
NPC1 prom act: 0.5%; FLuc counter: 5.5%; KinaseGlo FLuc: 0.5%; Rab9 promoter act: -4.3%; SMN2 splice up: -14.5%; ELG1 genotoxic: 0.0%

How did Cc1ccc(C)c(N(CC(=O)Nc2ccc(-c3nc4ccc(C)cc4s3)cc2)S(C)(=O)=O)c1 do in these assays?
NPC1 prom act: 9.0%; FLuc counter: -17.1%; KinaseGlo FLuc: -2.8%; Rab9 promoter act: -2.3%; SMN2 splice up: 25.6%; ELG1 genotoxic: 0.8%

Results for O=C(CCc1nc2sc3c(c2c(=O)[nH]1)CCCC3)Nc1ccccc1Cl ?
NPC1 prom act: 9.9%; FLuc counter: 3.2%; Rab9 promoter act: 1.1%; ELG1 genotoxic: -0.5%

How did Cc1ccc(C)c(Cn2nnc3c(=O)[nH]c(C(=O)NCc4ccco4)nc32)c1 do in these assays?
NPC1 prom act: 9.8%; FLuc counter: -1.9%; KinaseGlo FLuc: -0.3%; Rab9 promoter act: 0.2%; SMN2 splice up: -6.6%; ELG1 genotoxic: 3.3%

Results for CCOC(=O)c1cc(-c2ccccc2C)nn1Cc1cc(CC)no1 ?
NPC1 prom act: 17.3%; FLuc counter: 16.9µM*; Rab9 promoter act: 26.1%; ELG1 genotoxic: 7.1%

What do the screens show for `CCC(=O)NNc1ncnc2c1cnn2-c1ccc(C)c(Cl)c1`?
FLuc counter: 21.3µM*

What do the screens show for `Cc1[nH]n(-c2ccccc2)c(=O)c1N=Nc1ccccc1O`?
NPC1 prom act: -29.6%; FLuc counter: 8.49µM*; KinaseGlo FLuc: -2.2%; Rab9 promoter act: -41.8%; ELG1 genotoxic: 9.7%

What do the screens show for `Cc1nn(-c2ccccc2)c(C)c1-c1cc(C(=O)N/N=C/c2ccc(O)cc2)[nH]n1`?
NPC1 prom act: -0.8%; FLuc counter: 21.3µM*; Rab9 promoter act: 0.6%; ELG1 genotoxic: -6.3%

Results for CCOC(=O)c1c(C)[nH]c(C(=O)CSc2nc(C)cc(C)n2)c1C ?
NPC1 prom act: -4.6%; FLuc counter: 0.3%; KinaseGlo FLuc: -2.6%; Rab9 promoter act: 1.9%; SMN2 splice up: -45.8%; ELG1 genotoxic: -0.5%

What do the screens show for `Cc1ccc(NC(=O)CC(=O)Nc2ccc(C)cc2C)c(C)c1`?
NPC1 prom act: 1.5%; FLuc counter: 0.9%; Rab9 promoter act: -5.9%; ELG1 genotoxic: 1.3%

How did O=C(/C=C/c1ccccc1)c1ccccc1 do in these assays?
NPC1 prom act: 0.1%; FLuc counter: 2.39µM*; KinaseGlo FLuc: -16.6%; Rab9 promoter act: -3.5%; SMN2 splice up: -29.6%; ELG1 genotoxic: inconclusive

Results for O=C(/C=C/c1ccccc1Cl)NCCc1ccccc1 ?
NPC1 prom act: inconclusive; FLuc counter: 19µM*; KinaseGlo FLuc: -7.6%; Rab9 promoter act: inconclusive; SMN2 splice up: inconclusive; ELG1 genotoxic: 10.0%

What do the screens show for `COc1ccc(NC(=O)NCCN2C(=O)C3C4C=CC(C4)C3C2=O)cc1` (stereo not drawn)?
NPC1 prom act: inconclusive; FLuc counter: inconclusive; KinaseGlo FLuc: 3.6%; Rab9 promoter act: inconclusive; SMN2 splice up: 11.2µM*; ELG1 genotoxic: inconclusive

How did O=C(Nc1cccc(F)c1)c1ccc(-c2ccccc2C(F)(F)F)o1 do in these assays?
NPC1 prom act: -3.9%; FLuc counter: inconclusive; KinaseGlo FLuc: -1.5%; Rab9 promoter act: 3.2%; SMN2 splice up: 0.1%; ELG1 genotoxic: 8.6%

What do the screens show for `O=c1c2ccccc2nnn1COc1cccc2ccccc12`?
NPC1 prom act: inconclusive; FLuc counter: 16.9µM*; KinaseGlo FLuc: -0.1%; Rab9 promoter act: 3.98µM*; SMN2 splice up: 17.9%; ELG1 genotoxic: 13.5%

Results for CCOc1ccc2cc(C(=O)NCc3ccccc3)c(=N)oc2c1 ?
NPC1 prom act: 0.4%; FLuc counter: 21.3µM*; Rab9 promoter act: -5.9%; ELG1 genotoxic: inconclusive
